Experimental findings from PubChem BioAssay AID504466 (National Center for Advancing Translational Sciences (NCATS), 2011) are described below.

The whole screen tested about 330,000 compounds, of which about 4,200 (1.3%) were called active. Where a call stands in place of a potency, no number is given. About 6% were inconclusive and are not listed. Calls follow the shape of the dose curve; as a rule, active = well fitted activation curve with a large enough effect; inconclusive = small, poorly fitted or top-dose-only effect; inactive = no such curve, though single readings can be large or run the other way. The sample as a whole holds a higher share of actives than the screen did.
Potency is read from the fitted curve at half-maximal effect.

A short description of this assay: qHTS screen for small molecules that induce genotoxicity in human embryonic kidney (HEK293T) cells expressing luciferase-tagged ELG1. Also: nearly all actives have a fitted effect of over 60% in size. The following applies: HEK293T ELG1-luciferase reporter, luminescence, 16 h; series mostly up to 46 µM. The text has this: NIH Molecular Libraries Probe Production Network [MLPCN] NIH Chemical Genomics Center [NCGC] MLPCN Grant: 1 R03 MH092164-01 Assay Provider: Kyungjae Myung, NHGRI, NIH Keywords: MLPCN, qHTS, NCGC, genotoxicity, cancer Assay Overview: Cancer cells divide rapidly compared to normal cells in the body. During cell division, cancer cells need to duplicate their genome by DNA replication. The failure of genome duplication leads to cancer cells' death. Therefore, inhibitors of DNA replication could specifically kill cancer cells. Based on this concept, many chemotherapeutic agents were developed and have been used to treat cancer patients. However, there are a limited number of agents available in the clinical setting, and some of those that do exist have low efficacy and severe side effects. Therefore, if we can find the compounds that effectively block DNA replication either by directly damaging DNA or by inhibiting other cellular mechanisms, the options for cancer treatment will be broadened. With this in mind, we developed a quantitative high-throughput ELG1-luciferase reporter gene assay. Since the level of human ELG1 protein is enhanced in response to genetic stresses, increases in luciferase activity can be used to identify compounds that cause genetic stress.
Assay Protocol Summary: For genotoxicity screening, 2,000 cells in 5 uL/well were dispensed into white, solid-bottom 1536-well plates using a solenoid-based dispenser. Following transfer of 23 nL compound or DMSO vehicle by a pin tool, the plates were incubated 16 hr at 37 °C and 5% CO2. 5 ul ONE-Glo (Promega) was then added to each plate and following a 30 min incubation at room temperature, luciferase activity was quantified on a ViewLux CCD-based plate reader.
Background: qHTS replaces the single test concentration by a dilution series.
For `O=C(OCC(=O)c1cccs1)C1=COCCO1`, the Potency was 18.4 µM (active). In the case of `c1cc2c(cc1C1OCC3C(c4ccc5c(c4)OCO5)OCC13)OCO2` (stereo not given) it was “inactive”; in that of `CN(C)C(=O)Oc1ccc(OCc2cccc[n+]2C)cc1`, “inactive”. For `C[C@]12CC[C@H](O)CC1=C([N+](=O)[O-])CC1C2CC[C@@]2(C)C1CC[C@@H]2O` (stereo not given in full), the Potency entry was “inactive”. In the case of `CN(C)C(=O)Oc1ccc2c(c1)O/C(=C\c1ccccc1)C2=O` it was 20.6 µM (active); in that of `O=C(OCCN1CCOCC1)C1(c2ccccc2)CCCC1`, “inactive”; in that of `Oc1ccc2c3c1OC1[C@H](O)CC[C@@]4(O)[C@@H](C2)N(CC2CC2)CC[C@]314` (stereo not given in full), “inactive”. To `COc1ccc(C2CC(c3cccs3)=NN2c2nc(C)c(C(C)=O)s2)cc1OC` (stereo not given) belongs 20.6 µM (active). On to `O=C(/C=C/c1cccs1)c1cc(Cl)ccc1OC(=O)N1CCOCC1`, for which the Potency entry is “inactive”. To `CCC(=O)c1ccc(OCC(=O)N2CCN(CC(=O)Nc3ccc(C)cc3)CC2)cc1` belongs “inactive”; to `CCOC(=O)c1c(-c2ccccc2)oc2ccc(OC(=O)N(C)C)cc12`, “inactive”; to `CC[N+](C)(CC)CCC[n+]1c(-c2ccccc2)c2cc(N)ccc2c2ccc(N)cc21`, “inactive”.

Regarding `COC(=O)[C@@H]1C(OC(=O)c2ccccc2)CC2CCC1N2C` (stereo not given in full), the Potency entry is “inactive”.

As for `CC[C@H]1CN2CCc3cc(OC)c(OC)cc3[C@@H]2C[C@@H]1C[C@H]1NCCc2cc(OC)c(OC)cc21`, the Potency result was “inactive”. To `COC1=CC=C2[C@H]3Cc4ccc(OC)c5c4[C@@]2(CCN3C)C1O5` (stereo not given in full) belongs “inactive”.
